# Rows were chosen to be rich in hits. Some 1.1% of all compounds tested hit in one or more screens of this group.
# HTR5A inv ag: HTR5A inverse agonists in luminescence cell assay, primary screen, counter-screen for OPRM1-OPRD1 heterodimer inverse agonist project, full-deck HTS. 340,000 tested, 0.083% active. HTR5A cell line, inverse agonism. inhibition, % at 9.3 µM. 5-hydroxytryptamine receptor 5A (Homo sapiens), P47898; in the data active = inhibition mostly above about 23%, no sharp cut-off; inactive = mostly below about 18%;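 note: 0% = cells with DMSO and 100% = no-cell wells with DMSO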
# Target sequence (P47898 whole entry, looked up): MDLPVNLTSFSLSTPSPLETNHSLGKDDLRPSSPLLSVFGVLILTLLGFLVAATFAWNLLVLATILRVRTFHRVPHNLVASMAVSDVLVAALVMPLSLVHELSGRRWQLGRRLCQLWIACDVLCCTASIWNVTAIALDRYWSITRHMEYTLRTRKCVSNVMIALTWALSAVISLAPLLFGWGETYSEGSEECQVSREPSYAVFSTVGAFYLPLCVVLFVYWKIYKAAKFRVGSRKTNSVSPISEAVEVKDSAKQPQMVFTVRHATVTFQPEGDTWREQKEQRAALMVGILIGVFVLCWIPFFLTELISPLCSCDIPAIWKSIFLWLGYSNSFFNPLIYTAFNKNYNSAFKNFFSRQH
# OPRM1-OPRD1 inv: inverse agonists of MOR-DOR heterodimerization, primary screen, cell-based, luminescence; 340,000 tested, 0.21% active; cell-based MOR-DOR heterodimer luminescence, inverse agonism; Mu-type opioid receptor (Homo sapiens) + Delta-type opioid receptor (Homo sapiens), …; inhibition, % at 9.3 µM; in the data active = inhibition above about 22%, passing the limit was not always enough;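 note: 0% = cells with DMSO and 100% = wells without cells with DMSO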
# OPRM1-OPRD1 ag: agonists of OPRM1-OPRD1 heterodimerization, primary screen, cell-based, luminescence. Mu-type opioid receptor (Homo sapiens) + Delta-type opioid receptor (Homo sapiens), …. cells. activation, % at 9.3 µM. 340,000 tested, 0.3% active. AID 504326, 2011;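 note: 0% = vehicle-treated cells and 100% = reference agonist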
# HTR5A ag ctr: HTR5A agonists in luminescence cell assay, primary screen, counter-screen for OPRM1-OPRD1 heterodimer agonist project, full-deck HTS | 340,000 tested, 0.61% active | 5-hydroxytryptamine receptor 5A (Homo sapiens), P47898 | cell-based | activation, % at 9.3 µM; in the data active = activation mostly above about 9.5%, no sharp cut-off; inactive = mostly below about 7.6%;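 note: 0% = cells with vehicle only and 100% = reference agonist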
# MOR-DOR ag conf: agonists of MOR-DOR heterodimerization, confirmation, cell-based, luminescence; 830 tested, 45% active; activation, % at 9.3 µM; shares compounds with OPRM1-OPRD1 ag; cells, luminescence complementation; AID 504904, 2011;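 note: 0% = vehicle-treated cells and 100% = reference agonist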
# HTR5A ag counter: HTR5A agonists in cells, counter-screen for OPRM1-OPRD1 heterodimer agonist project, cell-based, luminescence; shares compounds with OPRM1-OPRD1 ag; HTR5A agonist counterscreen; activation, % at 9.3 µM; 830 tested, 8% active; AID 504905, 2011; in the data active = activation above about 17%;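 note: 0% = vehicle-treated cells and 100% = reference agonist response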
# Starred values were filed as active, the others as inactive; i = inactive; / = not tested or not shown. Cut-off read from the data, not from the text of the source, unless noted: active = activation above about 18%; inactive = the rest.
SMILES,HTR5A inv ag,OPRM1-OPRD1 inv,OPRM1-OPRD1 ag,HTR5A ag ctr,MOR-DOR ag conf,HTR5A ag counter
Cc1ccc(C)c(N(CC(=O)NC2CCCCC2)C(=O)CNC(=O)c2ccco2)c1,-12,16,-3,1,/,/
CN(C)CCCN(C(=O)c1ccc(S(=O)(=O)N2CCCCCC2)cc1)c1nc2ccc(F)cc2s1,-3,i,155*,2,3,2
O=C(C[n+]1cnn(CC(=O)c2ccc(Cl)cc2Cl)c1)c1ccc([N+](=O)[O-])cc1,-14,-298,54*,4,5,4
O=C(Nc1ccc2c(c1)CCC2)c1cnn2c1NC(c1ccco1)CC2C(F)(F)F (stereo not given),10,-104,23*,3,7,2
CCOC(=O)C1(CCOc2ccccc2)CCN(Cc2ccc3c(c2)OCCO3)CC1,5,-125,25*,-2,44*,-4
COc1cc(CNC(C)c2ccccc2)cc(Br)c1OCc1ccc(F)cc1 (stereo not given),-1,-100,21*,0,16,5
Cc1oc(-c2cccc(F)c2)nc1CN(Cc1ccccc1)C[C@@H]1CCC(=O)N1,-17,-134,29*,2,11,3
COC(=O)C1=C(C(=O)OC)[C@@H]2N(C)c3ccc(OC)cc3[C@@]23C[C@@H](C(=O)OC)N(C(=O)c2cccs2)C3=N1,-32,3,-1,12,/,/
Cc1cccc(NC(=S)NCC(c2ccccc2)N(C)C)c1 (stereo not given),-6,i,348*,2,1,2
COc1ccc(C(CNC(=O)c2ccc3c(c2)OCCO3)N(C)C)cc1 (stereo not given),6,i,132*,-2,148*,1
CCOC(=O)C1(CCOc2ccccc2)CCN(Cc2ccc(O)c(Cl)c2)CC1,22,-36,7,-6,/,/
CN(CCC1CCOCC1)C(=O)CC1C(=O)NCCN1Cc1c(F)cccc1Cl (stereo not given),9,9,-2,-4,/,/
COc1ccc(C2/C=C\CN(C(=O)Nc3ccc(C(F)(F)F)cc3)CC(=O)N2Cc2ccc(F)cc2)cc1 (stereo not given),-50,-318,58*,20*,0,-3
O=c1[nH]c2ccccc2cc1-c1nnn(-c2ccc(F)cc2)n1,-2,-2,0,0,/,/
COc1ccc(F)cc1CN1CCN(C(=O)CCC(=O)Nc2nnc(C(C)C)s2)CC1,-28,-143,25*,-8,25*,3
CCN(CC)CCN1C(=O)C2C(C(=O)Nc3ccc(C(C)C)cc3)C3C=CC2(O3)C1C(=O)NC1CCCCC1 (stereo not given),-10,-302,37*,4,-1,-6
CCOc1nc(-c2ccccc2)c2cc(Br)ccc2n1,-6,-14,3,2,/,/
Cn1cnc([N+](=O)[O-])c1S(=O)(=O)Oc1cccc2ccccc12,22,24,-5,-5,/,/
CC(C)(C)C1CCC(=NNc2nc3ccccc3[nH]2)CC1 (stereo not given),1,7,-1,-1,/,/
Nc1cc(Cl)ccc1N1CCCCCC1,-14,-9,2,5,/,/
CCOc1ccc(C(=O)N2CCN(Cc3ccccc3)CC2)cc1,14,3,-1,-4,/,/
Cn1nc(-c2ccccn2)nc2c(=O)n(C)c(=O)nc1-2,-25,-223,41*,9,28*,1
COc1cccc(OCc2cc(C(=O)N3CCN(C)C(c4ccccc4)C3)no2)c1 (stereo not given),-10,13,-3,3,/,/
Cc1cc(C)cc(NS(=O)(=O)CCCS(=O)(=O)Nc2cc(C)cc(C)c2)c1,-22,-145,30*,6,1,-4
